SMILES strings stand for the structures. “And” between values parts separate entries of the source, which are not always exact repeats. Equal values may be shown once. Results filed as inconclusive are left out. Some compounds were tested as several samples or in several runs, with calls that do not always agree. The source made the active and inactive calls. Rule for the calls: active = hit-call score of the fitted dose curve at least 0.9, where 1 is the maximum; inconclusive = response in the unintended direction; inactive = score below 0.9.

One may read the AC50 as the midpoint of the concentration-response curve, whichever way the signal moves.

Chain of Cellular tumor antigen p53 (Homo sapiens) (P04637 whole entry, looked up): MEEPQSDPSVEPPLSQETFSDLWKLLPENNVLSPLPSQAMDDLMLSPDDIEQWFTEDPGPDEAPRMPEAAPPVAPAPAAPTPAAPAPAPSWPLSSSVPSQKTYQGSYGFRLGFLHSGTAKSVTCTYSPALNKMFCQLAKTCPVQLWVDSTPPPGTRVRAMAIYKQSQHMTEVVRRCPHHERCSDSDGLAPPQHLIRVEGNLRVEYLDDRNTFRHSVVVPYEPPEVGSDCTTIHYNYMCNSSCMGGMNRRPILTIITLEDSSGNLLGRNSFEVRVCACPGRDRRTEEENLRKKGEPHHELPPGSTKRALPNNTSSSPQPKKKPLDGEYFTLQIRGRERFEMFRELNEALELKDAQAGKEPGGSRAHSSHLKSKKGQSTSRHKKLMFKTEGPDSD

System in the first assay: not listed separately
Description: TOX21_p53_BLA_p5_viability: Viability Assessment in the Tox21 HCT-116 p53 Agonism Beta-lactamase Assay, Phase 5 (AID 2283600). An outline of the steps: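 Here cell health was gauged by ATP levels in wells holding 4000 cells, each treated 16 h with DMSO-delivered compounds at 217-fold dilution; reduced luminescence marked toxicity.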
For the compound `CC[C@H](C)C(=O)O[C@H]1CCC=C2C=C[C@H](C)[C@H](CC[C@@H]3C[C@@H](O)CC(=O)O3)[C@H]21`, the compound was called inactive. In the case of `CC(=O)[C@]1(O)Cc2c(O)c3c(c(O)c2[C@@H](O[C@H]2C[C@H](N)[C@H](O)[C@H](C)O2)C1)C(=O)c1c(O)cccc1C3=O`, the result was inactive. Regarding `C[C@@H]1C[C@H]2[C@@H]3CCC4=CC(=O)C=C[C@]4(C)[C@@]3(F)[C@@H](O)C[C@]2(C)[C@@]1(O)C(=O)CO`, the compound was classed as inactive.

For `O=C(O)c1cc(=O)c2c(OCC(O)COc3cccc4oc(C(=O)O)cc(=O)c34)cccc2o1`, the compound was called inactive. For `Oc1ccc(OCc2ccccc2)cc1`, the outcome was inactive.

With `CC(C)(C)NC[C@H](O)COc1nsnc1N1CCOCC1`, the outcome was inactive. For the compound `c1ccc([C@H]2CN3CCSC3=N2)cc1`, the outcome was inactive. On the same count and under the same terms, in the case of `CO[C@H](C(=O)[C@@H](O)[C@@H](C)O)C1Cc2cc3cc(O[C@H]4C[C@@H](O[C@H]5C[C@@H](O)[C@H](O)[C@@H](C)O5)[C@@H](O)[C@@H](C)O4)c(C)c(O)c3c(O)c2C(=O)[C@H]1O[C@H]1C[C@@H](O[C@H]2C[C@@H](O[C@H]3C[C@](C)(O)[C@H](O)[C@@H](C)O3)[C@H](O)[C@@H](C)O2)[C@H](O)[C@@H](C)O1` (some centres undefined) it was “inactive”; in that of `CCOC(=O)COc1ccc(C)cc1`, “inactive”; in that of `Nc1c2c(nc3ccccc13)CCCC2`, “inactive”.

In the next assay the target is Cellular tumor antigen p53 (Homo sapiens) (UniProt P04637). Put plainly: TOX21_p53_BLA_p4_ratio: Tox21 HCT-116 p53 Agonism Beta-lactamase Assay, Ratio, Phase 4 (AID 2283601). The method in brief:
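HCT116 cells carrying an inducible beta-lactamase reporter were plated at 4000 cells/well, rested 5 h, then exposed to compounds in DMSO (217-fold dilution) for 16 h at 37C. CCF4-AM substrate was loaded 2 h at room temperature; 460/530 nm emission ratio scored gain-of-signal versus DMSO.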
In the case of `CC1C(=O)CC2C3(C)CCC2(C(C)C(=O)O)C(=O)C13` (centres undefined), the result was inactive. The same measure, in the same setting: the result for `O=S(=O)(O)CCCS(=O)(=O)O` reads “inactive”.

For `CC[C@H](C)C(=O)O[C@H]1CCC=C2C=C[C@H](C)[C@H](CC[C@@H]3C[C@@H](O)CC(=O)O3)[C@H]21`, the result was inactive. As to `O=C(O)P(=O)(O)O`, the result was inactive. `N[C@@H](Cc1cc(I)c(O)c(I)c1)C(=O)O`: the outcome was inactive.

`NC(Cc1ccc(F)cc1)C(=O)O` (centres undefined): the outcome was inactive.

Turning to `Cc1cc(C2CCCCC2)n(O)c(=O)c1`, the outcome was inactive. The same measure, in the same setting: the result for `C[C@@H]1C[C@H]2[C@@H]3C[C@H](F)C4=CC(=O)C=C[C@]4(C)[C@@]3(Cl)[C@@H](O)C[C@]2(C)[C@H]1C(=O)COC(=O)C(C)(C)C` reads “inactive”.

Turning to `CC(=O)[C@]1(O)Cc2c(O)c3c(c(O)c2[C@@H](O[C@H]2C[C@H](N)[C@H](O)[C@H](C)O2)C1)C(=O)c1c(O)cccc1C3=O`, the outcome was inactive and the AC50 was 571 nM (active). Take `CN1C[C@@H]2C[C@H]1CN2c1cc2c(cc1F)c(=O)c(C(=O)O)cn2C1CC1`: the outcome was inactive. Same read-out and setting: the result for `CCOC(=O)c1c(N)sc2c1CCN(Cc1ccccc1)C2` reads “inactive”; that for `CC(C)NCC(O)c1ccc2ccccc2c1` (centres undefined), “inactive”.

Consider `Nc1ccn(C2CO[C@H](CO)O2)c(=O)n1` (some centres undefined), for which the AC50 is 0.0816 nM (active).

For `c1ccc(-n2cnnn2)cc1`, the result was inactive. Still for that read-out and setting: the result for `C[C@@H]1C[C@H]2[C@@H]3CCC4=CC(=O)C=C[C@]4(C)[C@@]3(F)[C@@H](O)C[C@]2(C)[C@@]1(O)C(=O)CO` reads “inactive”; that for `O=C(O)c1cc(=O)c2c(OCC(O)COc3cccc4oc(C(=O)O)cc(=O)c34)cccc2o1`, “inactive”. Same read-out and setting: in the case of `CC(C)=C1CC[C@@H](C)CC1=O` it was “inactive”; in that of `CCCCCCCCCCC[C@@H](C[C@@H]1OC(=O)[C@H]1CCCCCC)OC(=O)[C@H](CC(C)C)NC=O`, “inactive”; in that of `O=S(O)CO`, “inactive”. Regarding `Oc1ccc(OCc2ccccc2)cc1`, the result was inactive and the AC50 is 9050 nM (active). Take `CC(C)(C)NC[C@H](O)COc1nsnc1N1CCOCC1`: the outcome was inactive. With `c1ccc([C@H]2CN3CCSC3=N2)cc1`, the result was inactive. As for `C=C(C)C(=O)OCCCC`, the result was inactive.

For `CO[C@@H]1[C@@H](OC)[C@H](C)[C@@](O)(CC(=O)O)O[C@H]1[C@H](C)[C@H]1O[C@@]2(CC[C@@](C)([C@H]3CC[C@@](C)([C@@H]4O[C@@H]([C@H]5O[C@](C)(O)[C@H](C)C[C@@H]5C)C[C@@H]4OC4C[C@H](OC)[C@@H](OC)[C@H](C)O4)O3)O2)C[C@H](O)[C@H]1C` (some centres undefined), the result was inactive. As for `CO[C@H](C(=O)[C@@H](O)[C@@H](C)O)C1Cc2cc3cc(O[C@H]4C[C@@H](O[C@H]5C[C@@H](O)[C@H](O)[C@@H](C)O5)[C@@H](O)[C@@H](C)O4)c(C)c(O)c3c(O)c2C(=O)[C@H]1O[C@H]1C[C@@H](O[C@H]2C[C@@H](O[C@H]3C[C@](C)(O)[C@H](O)[C@@H](C)O3)[C@H](O)[C@@H](C)O2)[C@H](O)[C@@H](C)O1` (some centres undefined), the AC50 was 45.6 nM (active) and 49.7 nM (active). Consider `Nc1ccccc1O`, for which the AC50 is 35200 nM (active). On to `CCCCCCCCCCCCCCC[C@H](O)[C@@H](N)CO`, for which the result was inactive.

Source of the values: PubChem BioAssay (EPA / NIEHS).
